Assay outcomes: PubChem BioAssay, several laboratories
Rtt109 HAT inh – inhibitors of C. albicans Rtt109/Vps75 HAT, primary screen, biochemical, ThioGlo CoA-SH fluorescence, plate reader; Histone acetyltransferase RTT109 (Candida albicans (strain SC5314 / ATCC MYA-2876)), …; purified Rtt109/Vps75, 4 h; inhibition, % at 34.9 µM; 330,000 compounds, 0.16% hits; AID 540336, 2011;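 active = inhibition of at least 50% in every replicate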
Target sequence (Q5AAJ8 whole entry, looked up): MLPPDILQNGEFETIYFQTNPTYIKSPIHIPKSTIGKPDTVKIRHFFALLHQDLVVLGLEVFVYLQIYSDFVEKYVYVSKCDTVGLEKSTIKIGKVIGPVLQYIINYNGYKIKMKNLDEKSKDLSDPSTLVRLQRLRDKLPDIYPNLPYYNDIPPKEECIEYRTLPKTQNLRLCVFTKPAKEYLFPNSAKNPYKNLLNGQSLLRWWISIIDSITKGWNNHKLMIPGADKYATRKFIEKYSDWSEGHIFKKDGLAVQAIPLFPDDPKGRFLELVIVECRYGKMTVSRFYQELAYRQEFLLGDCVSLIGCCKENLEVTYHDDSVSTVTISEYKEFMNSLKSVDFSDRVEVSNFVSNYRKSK
HDAC3 inhib – HDAC3 deacetylase inhibitors, primary screen, biochemical, fluorescence, cell-free homogeneous. 320,000 compounds, 0.15% hits. inhibition, % at 8.3 µM. Histone deacetylase 3 (Homo sapiens), O15379. recombinant HDAC3, fluorogenic peptide/trypsin coupled; in the data active = inhibition above about 26%, passing the limit was not always enough
MIN6 prolif-1 – inducers of MIN6 beta-cell proliferation, primary screen, ATP luminescence, uHTS; 330,000 compounds, 0.29% hits; MIN6 cells proliferation, ATPlite luminescence, 48 h; cells starved in 0.2% serum; 100% = growth in 10% serum; AID 2380, 2010; proliferation, % at 10 µM;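 active = compounds whose signal lies at least 3.5 SD above the mean of all wells on their plate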;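 note: 0% = DMSO-treated cells in low-serum medium and 100% = 10% serum control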
V-ATPase pH – regulators of yeast V-ATPase proton pumping, primary screen, pHLuorin cytosolic pH fluorescence. S. cerevisiae. response, % at 10 µM. 350,000 compounds, 0.37% hits; in the data active = response mostly above about 7.3%, no sharp cut-off; inactive = mostly below about 5.4%; note: actives read high
DAGLB inhibitor – DAGLB lipase inhibitors, primary screen, biochemical, fluorescence, HTS | HEK293T DAGLB membrane lysate, EnzChek fluorogenic substrate | inhibition, % at 5.17 µM | 340,000 compounds, 0.059% hits; in the data active = inhibition above about 34%;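 note: 0% = enzyme with vehicle and 100% = wells lacking enzyme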
MIN6 prolif-2 – inducers of beta-cell proliferation in MIN6, confirmation, MIN6 cells, mouse. 920 tested, under 10 active. proliferation increase, % at 50 µM. shares compounds with MIN6 prolif-1. ATPlite luminescence, 48 h; cells kept in 0.2% serum; scaled between 0.2% and 10% serum;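 active = proliferation increase above 40% at any of the four tested concentrations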
The depositor's hits bear a star; ? = inconclusive; / = no result given. In the library only some 0.96% were active in any assay of this set; here they are far more common.

SMILES | Rtt109 HAT inh | HDAC3 inhib | MIN6 prolif-1 | V-ATPase pH | DAGLB inhibitor | MIN6 prolif-2
c1ccc2c(N3CCCC3)nc(-c3ccncc3)nc2c1 | 10 | 0 | 14* | -1 | -3 | -6
COc1ccc(C(=O)NC(=S)SCC(=O)O)cc1 | 2 | 1 | -3 | -1 | 0 | /
O=P(c1ccccc1)(c1ccccc1)N(c1ccccc1)c1ccccc1 | -2 | -2 | 4 | 2 | -1 | /
Nc1cc(S(=O)(=O)N2CCOCC2)ccc1N1CCCCC1 | -11 | 3 | -4 | 6 | 1 | /
CC(C)(C)NC(=O)C12CC3CC(CC(Cl)(C3)C1)C2 | 2 | 2 | 8.0* | 0 | 1 | -2
COc1ccccc1NC(=O)C1CCCN(c2nc(C)cc(C)n2)C1 (stereo not given) | -34 | -2 | 7.5* | 3 | -9 | 3
CC(=O)c1ccc(NC(=O)CCc2ccc(C)o2)cc1 | -3 | -6 | -5 | -1 | 0 | /
O=C(c1ccco1)N1CCN(c2ccc([N+](=O)[O-])c(N3CCOCC3)c2)CC1 | 6 | 13 | 9.7* | 1 | 2 | 1
CCCCCc1ccc(OCCCC[n+]2ccccc2)c(CCCCC)c1 | ? | 12 | -6 | 0 | 3 | /
Cc1c(C#N)c2ccccc2n1CCOc1ccccc1F | 3 | -5 | -2 | 3 | -3 | /
CC(C)c1ccc(NC(=O)CCNS(=O)(=O)c2cccc3nsnc23)cc1 | 7 | 0 | 4.6* | -2 | 1 | -5
CCOc1ccc(C(=O)CSc2nnc(N)s2)cc1 | 6 | 5 | 0 | 3 | 1 | /
Cc1ccc(NC(=O)CCC(=O)N/N=C/c2coc3ccc(F)cc3c2=O)cc1 | 2 | -2 | 11* | 1 | 1 | -6
CCN1CCN(C(=O)C2CCN(S(=O)(=O)N3CCC4(CC3)OCCO4)CC2)CC1 | -20 | 0 | -2 | 2 | 0 | /
COc1ccc(-c2csc(NC(=O)CCN3C(=O)C4CC=CCC4C3=O)n2)cc1OC (stereo not given) | 3 | -1 | 13* | 1 | -4 | -4
COC(=O)c1ccc(NC(=O)c2cc(-c3ccccn3)nc3ccccc23)cc1 | -2 | -4 | 7.5* | 6 | 1 | 2
CC(C)C(NC(=O)OCc1ccccc1)C(=O)NC(Cc1ccc(O)cc1)C(=O)O (stereo not given) | -16 | -5 | -4 | 6 | 0 | /
Cc1ccc(CSc2nnc(-c3ccccn3)n2C)cc1 | 3 | 1 | 7.1* | 0 | -3 | -4
CC1CN(Cc2ccccc2)c2ccccc2NC1=S (stereo not given) | -3 | 2 | 0.0* | 0 | 4 | -6
O=C(CN1CCCc2ccccc21)NCc1ccc2c(c1)OCO2 | 64* | 4 | -2 | -4 | -1 | /
CN1CCN(S(=O)C23CC4CC(CC(C4)C2)C3)CC1 (stereo not given) | 3 | -3 | 1 | 2 | 2 | /
O=C(Nc1ccc2oc(-c3ccncc3)nc2c1)c1ccc2c(c1)OCCO2 | 57* | 0 | -1 | 3 | -1 | /
COC(=O)c1nn(-c2ccccc2)c(Sc2ccc(OC)cc2)c1/C=N/O | -2 | 2 | 6.5* | 0 | -1 | -4
Nc1nc(-c2ccco2)nn1C(=O)c1ccc(F)cc1 | 5 | / | / | 7 | 3 | /
CCOc1ccccc1NC(=O)COC(=O)c1cnc(C)cn1 | 0 | / | 0 | 0 | -2 | /
SMILES | Rtt109 HAT inh | HDAC3 inhib | MIN6 prolif-1 | V-ATPase pH | DAGLB inhibitor | MIN6 prolif-2
CC(C)n1c(N2CCN(C(=O)NCc3ccccc3)CC2)nc2ccccc21 | -1 | -2 | 8.4* | -4 | 1 | -3
O=C(c1cc([N+](=O)[O-])ccc1N1CCOCC1)N1CCN(S(=O)(=O)c2ccc(F)cc2)CC1 | 0 | 5 | 11* | -1 | -4 | 0
Cc1ccc(CNC(=O)CCNC(=O)N2CCn3c2nc2ccccc23)cc1 | 14 | 5 | 14* | -1 | -3 | -2
CCn1nc([N+](=O)[O-])c(C(C#N)c2nc3ccccc3n2C)c(Cl)c1=O (stereo not given) | 5 | 0 | 0 | -2 | 30 | /
CCOC(=O)C1CCN(C(=O)CCC2CCCC2)CC1 | -2 | -5 | 6.1* | 0 | -2 | 0
COCC1CCCCN1C(=O)c1ccc2oc(CCCc3ccccc3)nc2c1 (stereo not given) | -7 | -2 | 0 | 3 | -4 | /
CCC1=CC(c2ccccc2)n2ncnc2N1 (stereo not given) | -5 | -16 | -3 | 14* | -1 | /
CCC(Cc1ccccc1)NC(=O)C1=C(C)C(=O)OC12CCC(C)CC2 (stereo not given) | -5 | -3 | 7.7* | 0 | -2 | -3
Cc1ccc(C(=O)OCC(=O)Nc2sccc2C(N)=O)cc1NC(=O)c1ccco1 | 8 | -3 | 6.1* | -1 | 2 | 3
CNC(=S)Nc1ccc([N+](=O)[O-])cc1C | -4 | -5 | 9.9* | 3 | -3 | -1
Cc1ccc(-c2csc(NC(=O)c3ccc(F)cc3)c2C(=O)O)cc1 | 0 | -1 | -2 | 1 | 12 | /
O=S(=O)(c1ccc(Cl)c2ccccc12)N1CCCC1 | -1 | -6 | -1 | 2 | -4 | /
CCNC(=O)C(=O)N/N=C/c1cc([N+](=O)[O-])ccc1O | 4 | 0 | -2 | -1 | 4 | /
O=C(Nc1ccccn1)c1ccc(Cl)c(S(=O)(=O)N2CCCCCC2)c1 | 3 | / | -6 | 5 | -1 | /
COc1ccc(NC(=O)c2ccccc2NS(=O)(=O)c2ccc(C)cc2)c([N+](=O)[O-])c1 | 0 | 3 | 6.2* | -1 | 5 | -6
C=CCNC(=O)c1ccc(-c2nc(-c3ccccc3)cs2)cc1 | 2 | -10 | -5 | 0 | -5 | /
CCOC(=O)C(=CNc1ccc(N2CCCCC2)c(S(=O)(=O)Nc2ccccc2OC)c1)C(=O)OCC | 0 | / | / | 2 | 0 | /
CCOC(=O)C1CCN(C(=O)CC(NS(=O)(=O)c2ccc(OC)cc2)C(C)C)CC1 (stereo not given) | -2 | -2 | 6.2* | 0 | 1 | 2
COCC(=O)Nc1sc2c(c1C(=O)OC)CCCC2 | 6 | -2 | 7.7* | 1 | -2 | -6
C[C@H](NC(=O)c1ccco1)C(=O)Nc1ccc(S(=O)(=O)N2CCCC2)cc1 | 55* | -3 | -1 | 0 | -1 | /
CCCN(CC(=O)Nc1ccccc1C)C(=O)c1ccc(S(=O)(=O)N2CCCCCC2)cc1 | 1 | 3 | -4 | 1 | -1 | /
